This note sets out measurements from ChEMBL document CHEMBL2218924, “A broad activity screen in support of a chemogenomic map for kinase signalling research and drug discovery” (Biochem J, 2013).

The target in experiment [1] is T1, Mitogen-activated protein kinase kinase kinase 7 (Homo sapiens) (UniProt O43318).
T1 sequence (whole entry): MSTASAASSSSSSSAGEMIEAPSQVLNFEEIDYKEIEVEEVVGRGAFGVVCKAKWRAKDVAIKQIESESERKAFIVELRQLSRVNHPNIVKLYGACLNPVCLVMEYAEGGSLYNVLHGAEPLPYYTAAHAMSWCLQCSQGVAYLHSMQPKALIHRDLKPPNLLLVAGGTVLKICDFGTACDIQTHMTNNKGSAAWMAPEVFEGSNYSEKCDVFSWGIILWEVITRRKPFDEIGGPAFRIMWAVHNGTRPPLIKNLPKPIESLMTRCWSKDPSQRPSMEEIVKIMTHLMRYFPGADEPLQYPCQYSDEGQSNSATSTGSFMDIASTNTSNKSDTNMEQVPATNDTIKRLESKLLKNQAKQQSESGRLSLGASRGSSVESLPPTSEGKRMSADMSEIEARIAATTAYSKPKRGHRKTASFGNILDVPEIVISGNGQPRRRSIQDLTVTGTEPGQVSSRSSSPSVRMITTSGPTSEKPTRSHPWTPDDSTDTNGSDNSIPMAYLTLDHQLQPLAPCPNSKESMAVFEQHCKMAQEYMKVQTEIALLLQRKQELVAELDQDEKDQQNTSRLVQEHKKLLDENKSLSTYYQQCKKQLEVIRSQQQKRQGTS
To be noted: at 10 µM.

The target of experiment [2] is T2, Serine/threonine-protein kinase TAO2 (Homo sapiens) (UniProt Q9UL54).
T2 sequence (whole entry): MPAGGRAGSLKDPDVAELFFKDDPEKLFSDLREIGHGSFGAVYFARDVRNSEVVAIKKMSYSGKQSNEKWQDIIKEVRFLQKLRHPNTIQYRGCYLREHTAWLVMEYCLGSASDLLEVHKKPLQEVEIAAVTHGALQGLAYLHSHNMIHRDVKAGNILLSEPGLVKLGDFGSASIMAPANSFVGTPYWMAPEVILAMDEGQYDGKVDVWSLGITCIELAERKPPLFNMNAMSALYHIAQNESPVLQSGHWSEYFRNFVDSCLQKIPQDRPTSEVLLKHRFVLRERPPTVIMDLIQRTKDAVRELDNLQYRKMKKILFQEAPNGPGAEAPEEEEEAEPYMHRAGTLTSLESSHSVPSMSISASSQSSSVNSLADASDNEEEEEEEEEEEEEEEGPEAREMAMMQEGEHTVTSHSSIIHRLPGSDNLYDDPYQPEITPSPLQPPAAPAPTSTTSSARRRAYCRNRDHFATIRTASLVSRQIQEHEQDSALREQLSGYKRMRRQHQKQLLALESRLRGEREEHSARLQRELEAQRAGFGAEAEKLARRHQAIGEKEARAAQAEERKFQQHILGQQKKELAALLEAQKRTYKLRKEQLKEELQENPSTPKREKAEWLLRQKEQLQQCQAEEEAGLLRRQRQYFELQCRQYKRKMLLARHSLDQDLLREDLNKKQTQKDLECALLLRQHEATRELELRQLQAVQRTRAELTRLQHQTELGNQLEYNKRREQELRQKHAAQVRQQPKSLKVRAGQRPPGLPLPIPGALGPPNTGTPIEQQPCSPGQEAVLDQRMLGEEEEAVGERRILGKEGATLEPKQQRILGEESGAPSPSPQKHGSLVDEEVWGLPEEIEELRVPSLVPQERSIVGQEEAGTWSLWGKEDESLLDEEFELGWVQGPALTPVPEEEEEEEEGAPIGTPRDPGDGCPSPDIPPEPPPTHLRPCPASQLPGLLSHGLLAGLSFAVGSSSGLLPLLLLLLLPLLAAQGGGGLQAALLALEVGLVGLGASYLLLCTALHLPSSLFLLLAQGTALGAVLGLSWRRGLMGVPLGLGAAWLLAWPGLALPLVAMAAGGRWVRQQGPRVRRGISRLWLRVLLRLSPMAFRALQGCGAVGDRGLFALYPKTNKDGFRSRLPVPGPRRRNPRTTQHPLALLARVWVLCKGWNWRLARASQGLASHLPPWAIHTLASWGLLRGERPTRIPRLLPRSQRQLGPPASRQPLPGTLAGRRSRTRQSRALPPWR
To be noted: at 10 µM.

Experiment [3] has as its target T3, Serine/threonine-protein kinase TBK1 (Homo sapiens) (UniProt Q9UHD2).
T3 sequence (whole entry): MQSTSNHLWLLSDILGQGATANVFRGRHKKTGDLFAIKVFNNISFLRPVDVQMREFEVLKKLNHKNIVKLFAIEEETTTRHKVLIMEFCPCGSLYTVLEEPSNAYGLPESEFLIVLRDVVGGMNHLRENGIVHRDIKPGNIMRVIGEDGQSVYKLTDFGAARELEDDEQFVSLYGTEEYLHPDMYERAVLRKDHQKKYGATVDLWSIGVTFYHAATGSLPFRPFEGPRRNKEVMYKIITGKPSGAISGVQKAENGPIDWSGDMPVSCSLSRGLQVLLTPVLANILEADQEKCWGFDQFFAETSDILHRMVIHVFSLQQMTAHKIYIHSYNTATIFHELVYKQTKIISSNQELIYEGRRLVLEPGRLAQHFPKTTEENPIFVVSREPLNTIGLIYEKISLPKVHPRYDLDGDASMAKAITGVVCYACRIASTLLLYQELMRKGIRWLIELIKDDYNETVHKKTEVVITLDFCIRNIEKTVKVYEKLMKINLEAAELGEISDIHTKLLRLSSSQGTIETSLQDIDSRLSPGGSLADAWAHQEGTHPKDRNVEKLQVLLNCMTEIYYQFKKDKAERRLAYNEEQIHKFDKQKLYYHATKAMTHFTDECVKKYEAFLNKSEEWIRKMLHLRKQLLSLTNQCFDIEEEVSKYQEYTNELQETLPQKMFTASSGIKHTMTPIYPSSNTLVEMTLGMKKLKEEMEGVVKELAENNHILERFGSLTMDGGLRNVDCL
To be noted: at 10 µM.

In experiment [4] the target is T4, Inhibitor of nuclear factor kappa-B kinase subunit alpha (Homo sapiens) (UniProt O15111).
T4 sequence (whole entry): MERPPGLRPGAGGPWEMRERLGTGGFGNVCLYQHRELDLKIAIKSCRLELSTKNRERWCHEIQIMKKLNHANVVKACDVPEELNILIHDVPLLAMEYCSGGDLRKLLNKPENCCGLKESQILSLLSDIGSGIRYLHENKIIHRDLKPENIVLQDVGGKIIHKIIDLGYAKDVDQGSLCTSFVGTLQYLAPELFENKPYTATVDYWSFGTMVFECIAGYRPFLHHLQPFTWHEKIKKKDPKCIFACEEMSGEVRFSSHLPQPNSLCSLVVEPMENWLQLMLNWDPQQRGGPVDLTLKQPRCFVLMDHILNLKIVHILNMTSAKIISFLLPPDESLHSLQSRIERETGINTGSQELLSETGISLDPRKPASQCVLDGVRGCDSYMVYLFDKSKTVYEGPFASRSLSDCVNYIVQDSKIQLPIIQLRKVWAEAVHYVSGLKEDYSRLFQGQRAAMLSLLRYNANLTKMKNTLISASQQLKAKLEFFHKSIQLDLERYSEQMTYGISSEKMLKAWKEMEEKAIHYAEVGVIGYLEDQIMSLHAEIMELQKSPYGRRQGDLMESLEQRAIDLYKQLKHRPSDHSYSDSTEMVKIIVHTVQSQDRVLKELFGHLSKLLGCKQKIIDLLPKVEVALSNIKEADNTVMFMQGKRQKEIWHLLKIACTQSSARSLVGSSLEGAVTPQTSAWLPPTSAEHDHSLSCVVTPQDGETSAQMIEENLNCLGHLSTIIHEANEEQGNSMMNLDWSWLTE
To be noted: at 1 µM.

The target in experiment [5] is T5, Inhibitor of nuclear factor kappa-B kinase subunit beta (Homo sapiens) (UniProt O14920).
T5 sequence (whole entry): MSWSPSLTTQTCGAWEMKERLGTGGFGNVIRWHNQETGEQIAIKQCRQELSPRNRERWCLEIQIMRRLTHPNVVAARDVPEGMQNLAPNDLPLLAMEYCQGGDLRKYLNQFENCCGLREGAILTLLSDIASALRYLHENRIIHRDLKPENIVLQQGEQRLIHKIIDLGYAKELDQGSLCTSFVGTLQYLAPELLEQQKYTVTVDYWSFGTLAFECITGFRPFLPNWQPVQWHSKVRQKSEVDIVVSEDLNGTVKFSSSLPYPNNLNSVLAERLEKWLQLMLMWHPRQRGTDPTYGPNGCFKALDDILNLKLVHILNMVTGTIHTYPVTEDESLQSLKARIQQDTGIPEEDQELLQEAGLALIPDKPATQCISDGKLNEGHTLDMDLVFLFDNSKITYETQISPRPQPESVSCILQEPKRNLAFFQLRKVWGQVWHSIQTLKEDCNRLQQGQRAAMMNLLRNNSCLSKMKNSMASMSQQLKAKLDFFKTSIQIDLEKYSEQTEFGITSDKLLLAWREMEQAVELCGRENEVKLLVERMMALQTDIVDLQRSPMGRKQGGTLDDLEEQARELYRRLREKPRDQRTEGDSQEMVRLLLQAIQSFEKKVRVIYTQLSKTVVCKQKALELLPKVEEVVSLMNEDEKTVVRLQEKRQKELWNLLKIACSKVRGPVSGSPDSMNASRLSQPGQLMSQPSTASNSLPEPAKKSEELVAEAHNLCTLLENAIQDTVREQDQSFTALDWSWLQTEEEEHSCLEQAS
The conditions noted are these: at 1 µM.

The target in experiment [6] is T6, Serine/threonine-protein kinase TAO1 (Homo sapiens) (UniProt Q7L7X3).
T6 sequence (whole entry): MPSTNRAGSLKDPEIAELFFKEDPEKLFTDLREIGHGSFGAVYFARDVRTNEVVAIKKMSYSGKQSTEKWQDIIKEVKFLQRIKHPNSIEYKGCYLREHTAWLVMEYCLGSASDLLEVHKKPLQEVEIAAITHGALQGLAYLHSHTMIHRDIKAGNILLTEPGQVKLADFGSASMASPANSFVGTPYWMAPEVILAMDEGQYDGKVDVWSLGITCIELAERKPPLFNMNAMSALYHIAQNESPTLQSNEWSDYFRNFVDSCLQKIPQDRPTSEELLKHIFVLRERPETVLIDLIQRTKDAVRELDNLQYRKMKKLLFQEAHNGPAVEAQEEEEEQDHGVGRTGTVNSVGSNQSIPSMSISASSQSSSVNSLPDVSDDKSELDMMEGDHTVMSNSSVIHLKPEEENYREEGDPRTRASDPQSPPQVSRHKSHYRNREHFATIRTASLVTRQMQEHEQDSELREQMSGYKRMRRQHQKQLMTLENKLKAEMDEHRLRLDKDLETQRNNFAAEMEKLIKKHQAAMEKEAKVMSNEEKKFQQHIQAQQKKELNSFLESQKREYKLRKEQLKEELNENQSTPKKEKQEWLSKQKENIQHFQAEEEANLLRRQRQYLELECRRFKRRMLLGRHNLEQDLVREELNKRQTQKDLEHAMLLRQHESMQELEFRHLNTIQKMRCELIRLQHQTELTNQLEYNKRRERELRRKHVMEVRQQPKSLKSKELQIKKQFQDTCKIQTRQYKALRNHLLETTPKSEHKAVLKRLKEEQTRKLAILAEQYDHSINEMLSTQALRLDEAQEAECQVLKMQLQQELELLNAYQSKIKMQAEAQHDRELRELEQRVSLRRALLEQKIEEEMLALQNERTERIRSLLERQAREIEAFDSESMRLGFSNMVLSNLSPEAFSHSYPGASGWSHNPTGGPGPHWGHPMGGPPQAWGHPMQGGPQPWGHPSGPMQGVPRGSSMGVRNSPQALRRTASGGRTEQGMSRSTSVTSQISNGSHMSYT
To be noted: at 10 µM.

Experiment [7] deals with T2, Serine/threonine-protein kinase TAO2 (Homo sapiens). The conditions noted are these: at 1 µM.
Experiment [8] concerns the target T7, Serine/threonine-protein kinase TAO3 (Homo sapiens) (UniProt Q9H2K8).
T7 sequence (whole entry): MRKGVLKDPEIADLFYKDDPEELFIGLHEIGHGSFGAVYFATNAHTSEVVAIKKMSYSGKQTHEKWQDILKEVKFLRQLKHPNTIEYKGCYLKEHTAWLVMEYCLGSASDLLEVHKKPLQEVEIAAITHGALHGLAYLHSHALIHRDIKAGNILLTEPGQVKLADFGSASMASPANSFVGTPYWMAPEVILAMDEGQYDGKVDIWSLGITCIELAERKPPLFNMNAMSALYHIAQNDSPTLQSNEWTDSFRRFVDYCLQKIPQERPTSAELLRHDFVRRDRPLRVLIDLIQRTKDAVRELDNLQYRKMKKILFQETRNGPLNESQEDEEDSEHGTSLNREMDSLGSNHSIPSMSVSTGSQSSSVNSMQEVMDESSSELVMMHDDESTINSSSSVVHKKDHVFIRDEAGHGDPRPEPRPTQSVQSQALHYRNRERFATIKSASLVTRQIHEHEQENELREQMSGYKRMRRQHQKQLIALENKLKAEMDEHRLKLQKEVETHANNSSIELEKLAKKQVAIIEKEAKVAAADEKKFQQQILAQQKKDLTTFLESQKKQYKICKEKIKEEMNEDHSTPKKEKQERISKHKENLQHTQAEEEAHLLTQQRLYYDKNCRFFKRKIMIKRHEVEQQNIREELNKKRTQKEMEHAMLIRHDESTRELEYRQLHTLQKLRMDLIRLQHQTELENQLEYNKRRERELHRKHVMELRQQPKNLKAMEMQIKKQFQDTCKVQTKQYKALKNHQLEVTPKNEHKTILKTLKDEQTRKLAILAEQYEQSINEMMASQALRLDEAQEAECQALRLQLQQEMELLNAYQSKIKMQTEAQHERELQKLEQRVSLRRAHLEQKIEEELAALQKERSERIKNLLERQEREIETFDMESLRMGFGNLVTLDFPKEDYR
To be noted: at 1 µM.

The target in experiment [9] is T7, Serine/threonine-protein kinase TAO3 (Homo sapiens). To be noted: at 10 µM.
The target in experiment [10] is T3, Serine/threonine-protein kinase TBK1 (Homo sapiens). The conditions noted are these: at 1 µM.
The target in experiment [11] is T5, Inhibitor of nuclear factor kappa-B kinase subunit beta (Homo sapiens). The conditions noted are these: at 10 µM.

Consider `Nc1nccc(-c2c(-c3ccc(F)cc3)ncn2C2CCNCC2)n1`, for which the residual activity was 79% in [1]; 80% in experiment [2]; 69% in experiment [3]; 120% in experiment [4]; 116% in experiment [5].
Consider `COc1cc2nccc(Oc3ccc(NC(=O)Nc4cc(C)on4)c(Cl)c3)c2cc1OC`, for which the residual activity in [6] came out at 52%; in experiment [7], 73%; in experiment [2] it was 43%; in [8], 82%; in experiment [9], 57%; in experiment [10], 82%. Moreover, the residual activity in experiment [3] amounted to 68%; in experiment [5], 104%; in experiment [11], 102%.
Consider `CCOc1nc(NC(=O)Cc2cc(OC)ccc2OC)cc(N)c1C#N`, for which the residual activity turned out to be 79% in experiment [10] and 68% in experiment [3].
